# PubChem BioAssay
# Calls of active or inactive are those of the source. Unless noted, the rule behind the calls is not given here.
# Experiments:
# [1] = system: Wnt5a (protein binding on small-molecule microarray); test: small molecules binding Wnt5a protein – biophysical, small-molecule microarray, 635/667 nm fluorescence, primary screen (AID 1142); conditions: 635 nm fluorescence, higher = more signal;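 note: fluorescence read at 667 nm with signal to noise per printed feature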
# [2] = ATP-based viability of Huh7 replicon cells – cell-based, CellTiter-Glo luminescence, basal, 48 h, cytotoxicity control for HCV replication inhibitor project, primary screen (AID 1143); conditions: higher = more signal, called active from +8 up or from −8 down;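 note: Huh7 hepatoma cells carrying a hepatitis C replication reporter with no stimulus; test concentration not given here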
# [3] = Pseudomonas biofilm growth suppression – PAO1 strain, BacTiter-Glo luminescence, LB-PBS, primary screen (AID 1144); conditions: P. aeruginosa PAO1 biofilm, 12 h, higher = more signal
# [4] = basal CRE-LacZ reporter activity in PC12 – cell-based, unstimulated, primary screen (AID 1145); conditions: no forskolin, luminescence, 4.5 h, higher = more signal, called active from +8 up or from −8 down
# [5] = forskolin-driven CRE-LacZ activity in PC12 – cell-based, CRE-LacZ reporter, forskolin-stimulated, primary screen (AID 1146); conditions: luminescence, 4.5 h, higher = more signal, called active from +8 up or from −8 down;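 note: PC12 cells with 6xCRE LacZ reporter stimulated by forskolin 10 µM; beta-galactosidase reporter signal reflecting CREB driven transcription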
# [6] = target: Streptavidin (Streptomyces avidinii) (UniProt P22629); test: compounds binding control protein streptavidin – biophysical, small-molecule microarray, 635/667 nm fluorescence, artefact control for SMM compound annotation, primary screen (AID 1147); conditions: higher = more signal;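 note: signal reflects streptavidin binding to arrayed compounds as a control protein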
# Sequence of Streptavidin (Streptomyces avidinii) (P22629 whole entry, looked up): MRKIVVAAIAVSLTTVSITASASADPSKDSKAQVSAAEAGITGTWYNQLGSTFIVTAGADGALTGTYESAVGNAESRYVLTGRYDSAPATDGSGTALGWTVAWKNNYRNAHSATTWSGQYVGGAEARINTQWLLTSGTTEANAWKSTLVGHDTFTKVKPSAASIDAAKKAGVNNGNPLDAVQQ
# [7] = probe aInhba binding on compound microarray – biochemical, small-molecule microarray, 635/667 nm fluorescence, primary screen (AID 1148); conditions: higher = more signal;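 note: score merges 667nm spot fluorescence with signal-to-noise for antibody binding to printed compounds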
# Torsin-1A (Homo sapiens) [8] = target: Torsin-1A (Homo sapiens) (UniProt O14656); test: TOR1A wild-type binding on microarray – cell lysate, small-molecule microarray, lysate, 635/667 nm, primary screen (AID 1149); conditions: COS7 hTOR1A-WT lysate, 635 nm fluorescence, higher = more signal
# Sequence of Torsin-1A (Homo sapiens) (O14656 whole entry, looked up): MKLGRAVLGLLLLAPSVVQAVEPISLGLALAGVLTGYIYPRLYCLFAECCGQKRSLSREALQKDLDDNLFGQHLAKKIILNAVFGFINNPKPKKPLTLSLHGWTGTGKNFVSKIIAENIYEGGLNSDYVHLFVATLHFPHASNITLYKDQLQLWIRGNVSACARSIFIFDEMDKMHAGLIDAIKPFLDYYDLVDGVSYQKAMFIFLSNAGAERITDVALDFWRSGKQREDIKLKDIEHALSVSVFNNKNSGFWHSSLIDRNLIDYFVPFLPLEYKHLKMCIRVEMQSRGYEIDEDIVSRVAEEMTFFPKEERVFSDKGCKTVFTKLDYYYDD
# Torsin-1A (Homo sapiens) [9] = target: Torsin-1A (Homo sapiens) (UniProt O14656); test: torsin A mutant lysate binding on microarrays – cell lysate, small-molecule microarray, COS7 lysate, 635/667 nm fluorescence, primary screen (AID 1150); conditions: COS7 hTOR1A mutant lysate, 635 nm fluorescence, higher = more signal;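 note: score pools 667 nm emission and signal to noise measuring lysate protein binding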
# [10] = system: Sonic hedgehog protein (Shh); test: Sonic hedgehog microarray binding compounds – biochemical, small-molecule microarray, 635/667 nm fluorescence, primary screen (AID 1151); conditions: 635 nm fluorescence, higher = more signal;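 note: Shh protein binding to compounds spotted on small-molecule microarray slides; score combines spot fluorescence intensity with signal-to-noise across triplicate slides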
# [11] = optical density shifts of acrAB sulA E. coli – strain DRC41, OD650, 48 h, E. coli filamentation inducer project, primary screen (AID 1152); conditions: higher = more signal, called active from +8 up or from −8 down;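 note: E. coli MC1000 strain DRC41 lacking acrAB efflux pump and sulA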
# [12] = probe aLefty1 binding on compound microarray – biochemical, small-molecule microarray, 635/667 nm fluorescence, primary screen (AID 1153); conditions: higher = more signal;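 note: score merges spot fluorescence with signal-to-noise ratio from the scanned slide images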
# [13] = plasmodial surface anion channel blockers, osmotic lysis – cell-based, P. falciparum Indochina, OD700, 1 h, primary screen (AID 1154); conditions: P. falciparum Indochina infected RBC osmotic lysis, higher = more signal, called active from +8 up or from −8 down
# [14] = plasmodial surface anion channel blockers, osmotic lysis – cell-based, P. falciparum Indochina, OD700, 2 h, primary screen (AID 1155);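 note: lysis reports solute entry through the parasite surface anion channel PSAC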; conditions: P. falciparum Indochina infected erythrocytes, higher = more signal, called active from +8 up or from −8 down
# [15] = changes in parasitized red cell lysis, either direction – P. falciparum Indochina, OD700, 3 h, PSAC antagonist project, primary screen (AID 1156); conditions: P. falciparum-infected erythrocytes, osmotic lysis, higher = more signal, called active from +8 up or from −8 down
# [16] = plasmodial surface anion channel blockers, osmotic lysis – cell-based, P. falciparum Indochina, OD700, 18 h, primary screen (AID 1157); conditions: P. falciparum Indochina infected erythrocytes, osmotic lysis OD700, 18 h; higher = more signal, called active from +8 up or from −8 down
# [17] = S6 kinase pathway phospho-S6 level changes – cell-based, A549, cytoblot, luminescence, serum-stimulated, primary screen (AID 1158); conditions: 5 h, higher = more signal;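 note: serum-stimulated A549 lung adenocarcinoma cells; signal is phosphorylated S6 detected by cytoblot immunostaining with HRP secondary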
# [18] = target: NADPH oxidase 2 (Homo sapiens) (UniProt P04839); test: compounds shifting NOX2 Amplex Red fluorescence – cell-based, HEK293-NOX2, PMA-stimulated, NOX inhibitor project, primary screen (AID 1159); conditions: 45 min, higher = more signal, called active from +8 up or from −8 down; note: test concentration not given here
# Sequence of NADPH oxidase 2 (Homo sapiens) (P04839 whole entry, looked up): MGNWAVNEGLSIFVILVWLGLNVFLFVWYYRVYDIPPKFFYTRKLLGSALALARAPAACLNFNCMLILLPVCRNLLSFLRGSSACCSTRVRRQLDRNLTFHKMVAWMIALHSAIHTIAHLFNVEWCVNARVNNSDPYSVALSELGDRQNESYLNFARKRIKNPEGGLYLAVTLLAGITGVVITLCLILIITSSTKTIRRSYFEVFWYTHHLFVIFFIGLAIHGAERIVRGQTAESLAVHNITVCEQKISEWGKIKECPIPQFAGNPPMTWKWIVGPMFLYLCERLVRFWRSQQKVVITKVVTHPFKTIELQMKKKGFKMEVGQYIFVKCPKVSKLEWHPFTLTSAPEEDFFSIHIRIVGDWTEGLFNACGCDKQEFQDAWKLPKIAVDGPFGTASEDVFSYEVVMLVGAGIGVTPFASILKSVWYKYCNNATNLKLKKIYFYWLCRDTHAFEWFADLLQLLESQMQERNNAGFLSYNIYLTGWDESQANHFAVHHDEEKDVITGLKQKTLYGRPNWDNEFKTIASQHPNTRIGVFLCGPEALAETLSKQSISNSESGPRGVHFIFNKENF
# [19] = target: NADPH oxidase 4 (Homo sapiens) (UniProt Q9NPH5); test: compounds shifting NOX4 Amplex Red fluorescence – cell-based, HEK293-NOX4, tetracycline-induced, NOX inhibitor project, primary screen (AID 1160); conditions: HEK293-NOX4, Amplex Red H2O2 fluorescence, 45 min; higher = more signal, called active from +8 up or from −8 down
# Sequence of NADPH oxidase 4 (Homo sapiens) (Q9NPH5 whole entry, looked up): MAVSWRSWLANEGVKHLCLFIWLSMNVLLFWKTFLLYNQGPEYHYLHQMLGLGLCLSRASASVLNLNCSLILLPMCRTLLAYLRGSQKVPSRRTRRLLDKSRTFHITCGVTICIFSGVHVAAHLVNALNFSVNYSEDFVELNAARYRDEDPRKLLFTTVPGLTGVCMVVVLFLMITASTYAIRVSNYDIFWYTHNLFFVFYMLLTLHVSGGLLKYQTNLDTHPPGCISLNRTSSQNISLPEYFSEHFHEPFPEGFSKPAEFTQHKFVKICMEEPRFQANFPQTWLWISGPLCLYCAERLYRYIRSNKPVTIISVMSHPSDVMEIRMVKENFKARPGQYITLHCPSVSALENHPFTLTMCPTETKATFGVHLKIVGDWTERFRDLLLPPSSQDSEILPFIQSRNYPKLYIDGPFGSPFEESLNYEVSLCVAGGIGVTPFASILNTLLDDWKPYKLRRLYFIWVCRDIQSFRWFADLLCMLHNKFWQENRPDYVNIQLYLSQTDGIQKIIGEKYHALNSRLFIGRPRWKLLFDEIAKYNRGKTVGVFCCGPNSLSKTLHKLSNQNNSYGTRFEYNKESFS
# [20] = target: NADPH oxidase 5 (Homo sapiens) (UniProt Q96PH1); test: compounds shifting NOX5 Amplex Red fluorescence – cell-based, HEK293-NOX5, NOX inhibitor project, primary screen (AID 1161); conditions: HEK293-NOX5, ionomycin, 45 min, higher = more signal
# Sequence of NADPH oxidase 5 (Homo sapiens) (Q96PH1 whole entry, looked up): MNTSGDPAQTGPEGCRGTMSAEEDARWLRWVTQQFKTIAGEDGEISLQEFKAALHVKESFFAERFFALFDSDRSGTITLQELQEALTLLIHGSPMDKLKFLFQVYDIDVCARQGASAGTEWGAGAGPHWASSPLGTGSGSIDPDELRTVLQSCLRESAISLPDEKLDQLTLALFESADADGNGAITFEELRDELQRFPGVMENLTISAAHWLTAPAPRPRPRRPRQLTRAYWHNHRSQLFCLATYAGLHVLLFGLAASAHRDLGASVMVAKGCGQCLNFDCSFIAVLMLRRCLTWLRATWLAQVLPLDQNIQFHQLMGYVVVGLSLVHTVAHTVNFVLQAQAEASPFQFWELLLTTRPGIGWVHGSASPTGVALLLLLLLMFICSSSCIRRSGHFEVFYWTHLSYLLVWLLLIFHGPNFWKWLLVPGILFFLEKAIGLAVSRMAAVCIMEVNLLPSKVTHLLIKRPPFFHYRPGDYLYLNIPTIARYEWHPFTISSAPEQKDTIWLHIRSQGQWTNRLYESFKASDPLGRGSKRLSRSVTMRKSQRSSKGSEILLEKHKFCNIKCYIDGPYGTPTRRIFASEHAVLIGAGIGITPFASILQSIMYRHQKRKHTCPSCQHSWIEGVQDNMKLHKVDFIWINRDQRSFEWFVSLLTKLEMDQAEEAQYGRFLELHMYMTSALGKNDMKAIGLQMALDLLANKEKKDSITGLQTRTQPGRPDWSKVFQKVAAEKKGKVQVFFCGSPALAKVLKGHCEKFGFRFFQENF
SMILES,composite z-score [1],z-score [2],z-score [3],z-score [4],z-score [5],composite z-score [6],composite z-score [7],composite z-score (Torsin-1A (Homo sapiens) [8]),composite z-score (Torsin-1A (Homo sapiens) [9]),composite z-score [10],z-score [11],composite z-score [12],z-score [13],z-score [14],z-score [15],z-score [16],z-score [17],z-score [18],z-score [19],z-score [20]
O=C1C2C=CC(C(O)Cc3ccccc3)N(Nc3ccc([N+](=O)[O-])cc3)C2C(=O)N1c1ccccc1 (stereo not given),0.331,-0.219 (inactive),-0.138 (inactive),-1.33 (inactive),-0.0492 (inactive),0.355,0.46,0.187,0.222,-0.166,-0.458 (inactive),0.769,3.94 (inactive),1.61 (inactive),0.371 (inactive),0.877 (inactive),-0.521,-1.1 (inactive),-2.7 (inactive),-1.64
CO[C@H]1O[C@H](CO)[C@@H](OC(=O)Nc2ccc3c(c2)OCO3)[C@H](OC(=O)Nc2ccccc2)[C@@H]1OC(=O)Nc1ccccc1,0.743,-3.5 (inactive),-0.22 (inactive),0.605 (inactive),-1.49 (inactive),0.327,0.0398,0.491,1.09,1.12,-1.51 (inactive),0.121,7.77 (inactive),0.903 (inactive),-0.33 (inactive),0.717 (inactive),0.342,1.07 (inactive),-0.393 (inactive),-0.675
COc1cc2c(cc1OC)CN(C(=O)[C@H]1[C@@H]3C(=O)O[C@@H](c4ccccc4)[C@@H](c4ccccc4)N3[C@@H](c3ccccc3OCCO)[C@]13C(=O)Nc1ccc(C#CC4(O)CCCCCC4)cc13)CC2,1.01,-3.68 (inactive),-1.5 (inactive),-0.231 (inactive),1.57 (inactive),0.899,0.0119,0.808,1.12,1.33,2.29 (inactive),0.0686,3.02 (inactive),2.11 (inactive),3.25 (inactive),1.89 (inactive),0.389,1.07 (inactive),1.65 (inactive),1.43
C=CC[C@@]1(C(=O)NCC(O)CO)N=C(c2ccc(OCCCO)cc2)O[C@@H]1c1ccccc1CN=[N+]=[N-] (stereo not given in full),-0.233,-1.74 (inactive),-0.427 (inactive),-0.459 (inactive),-0.783 (inactive),0.0285,0.0705,1.09,2.13,-0.364,1.39 (inactive),0.129,24.9 (active),9.51 (active),1.99 (inactive),1.25 (inactive),0.281,-0.424 (inactive),0.495 (inactive),-0.927
CCOC(=O)C1=CCC(c2cccc3ccccc23)N(S(=O)(=O)c2ccc(C)cc2)C1 (stereo not given),0.204,-3.85 (inactive),0.00942 (inactive),-0.826 (inactive),-0.0663 (inactive),1.12,0.201,0.334,0.216,-0.717,-0.894 (inactive),0.071,1.49 (inactive),0.902 (inactive),-1.54 (inactive),0.411 (inactive),-0.415,1.42 (inactive),1.17 (inactive),1.49
CC(=O)NCCCC[C@@H]1NC(=O)[C@@H]2C[C@H](C(=O)NCc3ccc(F)cc3)[C@H](c3cccc(OCCO)c3)N2C1=O,0.0719,-0.608 (inactive),-0.225 (inactive),0.537 (inactive),0.517 (inactive),-0.454,-0.0209,0.544,1.05,1.8,0.197 (inactive),0.0259,5.48 (inactive),0.503 (inactive),-4.35 (inactive),0.374 (inactive),-0.206,1.87 (inactive),1.42 (inactive),1.1
Cc1ccc(S[C@]2(C(=O)NC(C)C)CC(=O)N(Cc3cc(C(F)(F)F)cc(C(F)(F)F)c3)[C@@H]2c2ccc(CO)cc2I)cc1,-0.168,-1.11 (inactive),0.381 (inactive),-0.554 (inactive),1.28 (inactive),-0.995,-0.148,0.61,1.66,-0.0174,0.191 (inactive),-0.136,3.22 (inactive),0.504 (inactive),-0.365 (inactive),0.132 (inactive),-0.398,1.57 (inactive),-1.07 (inactive),2.23
O=C/C=C/c1ccc(/C=C/c2ccccc2)cc1,-0.378,-2.23 (inactive),-0.0603 (inactive),-0.141 (inactive),-0.795 (inactive),-0.0122,-0.128,-0.373,-0.479,0.609,2.42 (inactive),0.25,3.87 (inactive),-0.941 (inactive),1.17 (inactive),-1.73 (inactive),0.972,0.825 (inactive),-1.69 (inactive),1.4
COC(=O)[C@H]1[C@@H]2COc3ccccc3[C@H]2N[C@H]1C(=O)OC,-0.0215,0.508 (inactive),-0.411 (inactive),2.13 (inactive),-0.827 (inactive),-0.142,-0.118,0.425,0.775,0.264,0.896 (inactive),-0.0046,0.262 (inactive),-0.122 (inactive),-0.406 (inactive),-0.21 (inactive),0.12,-2.88 (inactive),0.28 (inactive),-1.9
